D2 PAM-1 – HTS Assay for Positive Allosteric Modulators of the Human D2 Dopamine Receptor: Primary Screen for Potentiators; D(2) dopamine receptor (Homo sapiens), P14416; HEK293 T-REx D2, calcium flux, EC20 dopamine potentiation; potentiation, % at 10 µM; hit rate 0.34% among 340,000;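 active means potentiation over 3 SD above the plate norm, cut at about 30% in these data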; further: 0% is about no effect
Target sequence (P14416 whole entry, looked up): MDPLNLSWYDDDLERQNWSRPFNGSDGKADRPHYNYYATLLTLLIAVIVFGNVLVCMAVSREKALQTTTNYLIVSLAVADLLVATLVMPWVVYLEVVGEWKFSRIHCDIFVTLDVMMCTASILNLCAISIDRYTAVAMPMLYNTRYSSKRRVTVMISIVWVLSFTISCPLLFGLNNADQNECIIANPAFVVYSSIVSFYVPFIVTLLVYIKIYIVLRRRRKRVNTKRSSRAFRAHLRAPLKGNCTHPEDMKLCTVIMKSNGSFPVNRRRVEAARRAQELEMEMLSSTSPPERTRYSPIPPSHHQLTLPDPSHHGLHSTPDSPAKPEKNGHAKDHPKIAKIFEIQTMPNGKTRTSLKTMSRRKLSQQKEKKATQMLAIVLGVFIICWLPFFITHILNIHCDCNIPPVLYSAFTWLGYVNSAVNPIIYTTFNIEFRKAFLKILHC
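Tetracycline-induced HEK293 T-REx cells force-coupled to calcium signalling expressed D2; compounds were pin-added after a 10 s baseline, read kinetically 180 s, then an EC20 dopamine challenge followed with a further 180 s calcium read.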
D2 ag-1 – Beta-Arrestin HTS for Positive Allosteric Modulators of the Human D2 Dopamine Receptor: Agonists; DiscoveRx PathHunter D2 beta-arrestin, luminescence, 90 min; 100% = 57 uM dopamine signal; D(2) dopamine receptor (Homo sapiens), P14416; hit rate 0.084% among 360,000; activation, % (test concentration not listed); in the data active means activation above about 40%; inconclusive means between about 15% and that limit
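Agonist mode: compounds alone added to overnight-plated D2 PathHunter cells for 90 min at 37 C, with 57 uM final dopamine (EC100) defining full response. Beta-arrestin recruitment detected by chemiluminescent reagent, read after 1 h at ambient temperature.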
D2 PAM-2 – Beta-Arrestin HTS for Positive Allosteric Modulators of the Human D2 Dopamine Receptor: Potentiators; D(2) dopamine receptor (Homo sapiens), P14416; DiscoveRx D2 beta-arrestin cells, luminescence, 90 min; 100% = 57 uM dopamine signal; potentiation, % (test concentration not listed); hit rate 0.23% among 360,000; AID 624464, 2012; in the data active means potentiation above about 50%; inconclusive means mostly about 30% to 49%
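PathHunter D2 cells, attached overnight at 37 deg C, received compound in DMSO plus dopamine at EC20 (50 nM final) for 90 min at 37 deg C. Beta-arrestin recruitment was read as luminescence after 1 h with detection reagent at ambient temperature.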
D2 antag – HTS Assay for Allosteric Antagonists of the Human D2 Dopamine Receptor: Primary Screen for Antagonists; D(2) dopamine receptor (Homo sapiens), P14416; HEK293 TREx D2 cells, calcium flux, dopamine EC80; inhibition, % at 10 µM; hit rate 2% among 340,000; AID 485344, 2010; in the data active means inhibition above about 30%; inactive means below that, where a call was filed; further: 0% is about no effect
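HEK293 T-REx D2 cells, tet-induced, calcium dye no-wash. Cpd pintool add, 180 s kinetic, then EC80 DA, 180 s kinetic. Ca flux read.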
D2 ag-2 – HTS Assay for Allosteric Agonists of the Human D2 Dopamine Receptor: Primary Screen for Agonists. D(2) dopamine receptor (Homo sapiens), P14416. HEK293 T-REx D2 cells, calcium flux agonist mode. activation, % at 2 µM. hit rate 0.53% among 340,000;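 active means activation over 3 SD above normal in the single-dose calcium agonist read, cut at about 30% in these data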; further: 0% is about no effect
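In this primary screen, compounds producing a positive calcium signal within 180 s of addition to tetracycline-induced, force-coupled HEK293 Trex D2 cells are flagged; cells are dye-loaded with a no-wash calcium kit beforehand.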
The depositor's hits bear a star; ? = inconclusive; . = no result shown. Hits are enriched below; roughly 2.4% of the tested compounds scored in any of these assays.

SMILES	D2 PAM-1	D2 ag-1	D2 PAM-2	D2 antag	D2 ag-2
O=C(CCC(=O)c1ccc(F)cc1)Nc1cc(Cl)cc(Cl)c1	-16	-5	-24	39*	0
Nc1ccc2c3c(cccc13)C(=O)N(c1ccccc1)C2=O	6	3	5	-18	-2
O=C(NCc1ccccc1)C(c1cccnc1)N(C(=O)c1ccccn1)c1ccccc1F (stereo not drawn)	1	-5	-6	-1	-1
Cc1ccc(S(=O)(=O)N(C)C)cc1NC(=S)NC(C)CCC(C)C (stereo not drawn)	-25	-3	-37	77*	0
CON/C=C(\C=Nc1ccc(Cl)cc1Cl)c1ncc(C(F)(F)F)cc1Cl	-5	-2	-3	19	1
Cc1cccc(N(C)S(=O)(=O)c2c(C(=O)N3CCCCCC3)c(C)n(C)c2C)c1	-3	.	.	.	-1
COC(=O)CC1=NN(c2ccccc2)C(=O)/C1=C\c1ccc(OC)cc1	2	-5	-9	56*	3
C/C=C(\C)CN1CCN(c2cc(C)ccc2C)CC1	11	3	-20	-3	0
CC(C)(C)NC(=O)C(c1ccncc1)N(Cc1cccs1)C(=O)c1csnn1 (stereo not drawn)	-6	-1	-4	-3	1
CCN(C(=O)c1cnc(N2CCN(c3ncccn3)CC2)c2ccccc12)c1cccc(Cl)c1	25	-3	-14	46*	1
CCOC(=O)[C@@H]1[C@H]2COc3ccc(Br)cc3[C@H]2N2C(=O)N(c3ccc(Br)cc3)C(=O)[C@]12C	-11	1	-27	-4	0
COc1ccc(CCNC(=O)c2ccc3nc(N4CCOCC4)sc3c2)cc1OC	4	-4	5	12	0
Cc1ccc(-n2ncc3c(NCc4ccccc4)ncnc32)cc1C	8	.	.	.	.
O=C(NCc1ccccc1)Nc1nnc([C@@H]2C[C@H](O)[C@@H](CO)O2)s1	.	-5	-30	.	.
CCOC(=O)c1c(C)oc2nc(C)nc(NCc3ccc(F)cc3)c12	2	.	.	.	0
COc1cccc(NC(=O)/C=C/c2ccc([N+](=O)[O-])cc2)c1	-20	1	-1	45*	-1
COc1ccccc1CCC(=O)OCC(=O)Nc1cc(S(=O)(=O)N2CCOCC2)ccc1C	-6	-3	-23	33*	2
Cc1onc(-c2ccccc2)c1C(=O)NNC(=S)NC(=O)c1ccc(Cl)cc1Cl	-4	-3	-13	30*	32*
CC1=Nn2c(nc3sc4c(c3c2=O)CCCC4)SC1	5	-6	1	55*	0
N#CC1=C(N)S[C@H](C(=O)C23CC4CC(CC(C4)C2)C3)[C@H]1c1ccncc1	31*	5	14	4	1
CCC(C)N1CC23C=CC(O2)C(C(=O)OC)C3C1=O (stereo not drawn)	-1	-2	-1	31*	6
O=C(Cc1cccs1)NCCCc1ccccc1	-12	3	13	69*	0
Cc1ccc(C)c(NC(=O)C2CCCN(S(=O)(=O)c3c(C)noc3/C=C/N(C)C)C2)c1 (stereo not drawn)	-11	-5	-25	37*	-1
Cc1cc(C)c(CN2CCC(n3nccc3NC(=O)c3ccccc3Cl)CC2)cc1C	-19	-6	-46	-8	3
CCn1c(CC(=O)Nc2ccccc2F)nnc1SCC(=O)NC1CCCCC1	-1	-2	-4	-18	2
COc1cc(NC(=O)C2CCC(CNc3c(N4CCC(C)CC4)c(=O)c3=O)CC2)cc(OC)c1 (stereo not drawn)	30*	-2	-7	16	0
CC(=O)N1CCc2[nH]c3ccccc3c2C1	0	-2	-5	-27	0
CN(C(=O)Cn1cnc2onc(-c3ccc(F)cc3)c2c1=O)c1ccccc1Cl	-2	.	.	.	.
